Test systems include SR leukemia; RPMI-8226 leukemia; OVCAR-8 ovarian; OVCAR-5 ovarian; OVCAR-4 ovarian; SK-OV-3 ovarian; IGROV1 ovarian; OVCAR-3 ovarian; HS 578T breast; NCI/ADR-RES ovarian; T-47D breast; BT-549 breast; MDA-MB-435 melanoma; SW-620 colon; MCF7 breast; HCT-116 colon; HCC-2998 colon; KM12 colon.
What all share (assay): NCI-60 one-dose screen, 48 h (100 = growth as untreated, 0 = no growth, -100 = all killed)
Common to all, as to conditions: 10 µM unless noted

Each structure is given as a SMILES string. Compounds without any hit were thinned out: in the full panel of roughly 83,000, 20% have a hit.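 Activity criterion: percent growth below 10, measured after cells in 96-well plates were exposed to a single compound concentration for 48 hours.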 Unmarked numbers belong to inactive results. Active and inactive are the calls of the source.

On to `O=C1/C(=C/c2c[nH]c(=O)[nH]c2=O)SC(=S)N1Cc1ccccc1`, for which the growth in the experiment with SR leukemia was 99.5%; with RPMI-8226 leukemia it was 101%; in the experiment with OVCAR-8 ovarian, 100%; in the experiment on OVCAR-5 ovarian, 99%; in the experiment on OVCAR-4 ovarian, 105%; with SK-OV-3 ovarian, 103%. Further, the growth was 102% in the experiment with IGROV1 ovarian; 108% in the experiment on OVCAR-3 ovarian; 89% with HS 578T breast; 106% with NCI/ADR-RES ovarian; 108% in the experiment with T-47D breast; 107% with BT-549 breast. The growth with MDA-MB-435 melanoma is 100%; in the experiment on SW-620 colon, 98.7%; in the experiment on MCF7 breast it was 89.4%; in the experiment with HCT-116 colon it was 103%; with HCC-2998 colon it was 101%; with KM12 colon it was 101%.
Take `CCN(CC)CCOc1ccc(/C(=C(\C)Cc2ccc(OC)cc2)c2ccc(OC(=O)NCc3ccccc3)cc2)cc1`: the growth in the experiment with SR leukemia was -53% (active); in the experiment with RPMI-8226 leukemia, 3.04% (active); with OVCAR-8 ovarian, 68.7%; with OVCAR-5 ovarian it was 81.9%; with OVCAR-4 ovarian, 58%; in the experiment on SK-OV-3 ovarian, 91.2%. Besides, the growth was 77.5% with IGROV1 ovarian; 76.1% with OVCAR-3 ovarian; 63.2% in the experiment with HS 578T breast; 78.7% with NCI/ADR-RES ovarian; 40.6% in the experiment on T-47D breast; 77.4% in the experiment on BT-549 breast. Also, the growth in the experiment on MDA-MB-435 melanoma was 40.7%; in the experiment with SW-620 colon, 57.6%; with MCF7 breast it was 20.6%; with HCT-116 colon, 25.3%; in the experiment on HCC-2998 colon, 70.6%; with KM12 colon, 63.4%.
For `O=C(NCc1ccc(Cn2c(=O)sn(-c3ccccc3)c2=O)cc1)OCc1ccc2cccc(O)c2n1`, the growth was -11.3% (active) in the experiment with SR leukemia; -22.5% (active) in the experiment with RPMI-8226 leukemia; -0.135% (active) in the experiment with OVCAR-8 ovarian; -61.2% (active) with OVCAR-5 ovarian; -33.6% (active) in the experiment with OVCAR-4 ovarian; 75.8% with SK-OV-3 ovarian. In addition, the growth is -76.5% (active) in the experiment with IGROV1 ovarian; -87.1% (active) with OVCAR-3 ovarian; -1.39% (active) in the experiment on HS 578T breast; -28.1% (active) in the experiment on NCI/ADR-RES ovarian; -41.7% (active) in the experiment on T-47D breast; -85% (active) in the experiment on BT-549 breast. For the same molecule, the growth with MDA-MB-435 melanoma was -89.9% (active); in the experiment with SW-620 colon, -62.2% (active); in the experiment on MCF7 breast, -43.2% (active); with HCT-116 colon it was -87% (active); in the experiment with HCC-2998 colon, -71.6% (active); in the experiment on KM12 colon, -15.1% (active).
For the molecule `Nc1cc(-c2ccc(Cl)cc2)nn1-c1nnc(/C=C/c2ccco2)c(=O)[nH]1`, the growth with SR leukemia is 38.1%; in the experiment with RPMI-8226 leukemia, 43.3%; with OVCAR-8 ovarian it was 24.8%; in the experiment with OVCAR-5 ovarian, 60.9%; in the experiment on OVCAR-4 ovarian it was 29.1%; with SK-OV-3 ovarian it was 60.7%. Further, the growth in the experiment on IGROV1 ovarian is 35%; with OVCAR-3 ovarian, 37.9%; in the experiment with HS 578T breast, 74.1%; in the experiment with NCI/ADR-RES ovarian, 5.73% (active); in the experiment with T-47D breast it was 62.7%; in the experiment with BT-549 breast, 72%. Also, the growth with MDA-MB-435 melanoma is 62.8%; with SW-620 colon, 49.3%; in the experiment on MCF7 breast, 45.9%; in the experiment with HCT-116 colon it was 41%; in the experiment on HCC-2998 colon, 48.5%; in the experiment with KM12 colon, 56%.
With `CC1=C2CC/C(C)=C/CC[C@]3(C)O[C@H]3CC/C(C)=C/[C@H]2OC1`, the growth in the experiment with SR leukemia is 87.6%; in the experiment with RPMI-8226 leukemia, 93.6%; in the experiment on OVCAR-8 ovarian, 95.8%; in the experiment on OVCAR-5 ovarian it was 81.3%; in the experiment on OVCAR-4 ovarian, 95.2%; in the experiment on SK-OV-3 ovarian, 95.7%. In addition, the growth is 103% in the experiment with IGROV1 ovarian; 110% in the experiment with OVCAR-3 ovarian; 108% in the experiment with HS 578T breast; 87.7% in the experiment on NCI/ADR-RES ovarian; 86% in the experiment on T-47D breast; 106% in the experiment on BT-549 breast. The growth in the experiment on MDA-MB-435 melanoma is 98.7%; in the experiment with SW-620 colon, 107%; with MCF7 breast, 105%; in the experiment with HCT-116 colon, 101%; in the experiment with HCC-2998 colon it was 99.6%; with KM12 colon it was 120%.
Regarding `N=C(N)c1ccc(-c2ccc(-c3cc(Cl)cc(Cl)c3)s2)s1`, the growth in the experiment with SR leukemia was -29.4% (active); with RPMI-8226 leukemia, -26% (active); in the experiment with OVCAR-8 ovarian it was -34.6% (active); in the experiment on OVCAR-5 ovarian, 3.07% (active); in the experiment on OVCAR-4 ovarian, -58% (active); with SK-OV-3 ovarian, 88.7%. Further, the growth is -26.7% (active) in the experiment with IGROV1 ovarian; -76.2% (active) in the experiment with OVCAR-3 ovarian; 87.6% in the experiment with HS 578T breast; -21.4% (active) in the experiment on NCI/ADR-RES ovarian; -50% (active) in the experiment on T-47D breast; 87.8% in the experiment on BT-549 breast. The growth was -69.7% (active) with MDA-MB-435 melanoma; -39.8% (active) with SW-620 colon; -64.2% (active) with MCF7 breast; -52.5% (active) in the experiment with HCT-116 colon; -59.9% (active) in the experiment with HCC-2998 colon; -58.6% (active) in the experiment with KM12 colon.
As to `COc1ccc(/C=C(\C(=O)NCc2cccnc2)S(=O)(=O)c2ccccc2)cc1OC`, the growth is 17.4% in the experiment on SR leukemia; 18% in the experiment on RPMI-8226 leukemia; 28.3% in the experiment with OVCAR-8 ovarian; 45% in the experiment with OVCAR-5 ovarian; 42.1% in the experiment on OVCAR-4 ovarian; 81.1% with SK-OV-3 ovarian. Besides, the growth is 19.7% in the experiment on IGROV1 ovarian; 19.7% in the experiment with OVCAR-3 ovarian; 59.3% in the experiment with HS 578T breast; 83% in the experiment with NCI/ADR-RES ovarian; 12.1% with T-47D breast; 35.5% in the experiment with BT-549 breast. The growth in the experiment on MDA-MB-435 melanoma is -8.51% (active); in the experiment with SW-620 colon it was 11.9%; with MCF7 breast it was 12.9%; in the experiment on HCT-116 colon, 15%; in the experiment on HCC-2998 colon it was 96.6%; in the experiment on KM12 colon, 52.8%.
As for `Cc1cccc(N2C(=O)/C(=C/C(Cl)=C/c3ccc([N+](=O)[O-])cc3)SC2=S)c1C`, the growth with SR leukemia was 2.55% (active); in the experiment on RPMI-8226 leukemia, -13.1% (active); with OVCAR-8 ovarian, 9.93% (active); in the experiment with OVCAR-5 ovarian, 22.8%; in the experiment on OVCAR-4 ovarian, 19.8%; in the experiment with SK-OV-3 ovarian, 72.7%. For the same molecule, the growth is -40.5% (active) in the experiment with IGROV1 ovarian; -21.4% (active) in the experiment with OVCAR-3 ovarian; 27.8% in the experiment on HS 578T breast; 7.84% (active) in the experiment with NCI/ADR-RES ovarian; 5.42% (active) in the experiment with T-47D breast; 3.15% (active) in the experiment with BT-549 breast. In addition, the growth in the experiment on MDA-MB-435 melanoma was 10.4%; in the experiment with SW-620 colon, 0.401% (active); in the experiment on MCF7 breast, 15.2%; with HCT-116 colon, -38.8% (active); with HCC-2998 colon it was 42%; in the experiment with KM12 colon it was 19.3%.
